Results as given in article PMC7862700, “An all-to-all approach to the identification of sequence-specific readers for epigenetic DNA modifications on cytosine”.

Legend:
Assay in all cases: DAPPL (digital affinity profiling via proximity ligation, sequencing); 10 mM Tris-HCl pH 7.5, 50 mM NaCl, 1 mM DTT, 4% glycerol, room temperature, 30 min; GST-TFs on glutathione beads, 16-mer random dsDNA library, 0.1% formaldehyde crosslink after washing; high values mean tight binding
Settings in all cases: protein: recombinant; tags: N-terminal GST; dsDNA, one strand shown
ERF = target: T1, ERF (Homo sapiens, UniProt P50548 1-548)
T1 sequence: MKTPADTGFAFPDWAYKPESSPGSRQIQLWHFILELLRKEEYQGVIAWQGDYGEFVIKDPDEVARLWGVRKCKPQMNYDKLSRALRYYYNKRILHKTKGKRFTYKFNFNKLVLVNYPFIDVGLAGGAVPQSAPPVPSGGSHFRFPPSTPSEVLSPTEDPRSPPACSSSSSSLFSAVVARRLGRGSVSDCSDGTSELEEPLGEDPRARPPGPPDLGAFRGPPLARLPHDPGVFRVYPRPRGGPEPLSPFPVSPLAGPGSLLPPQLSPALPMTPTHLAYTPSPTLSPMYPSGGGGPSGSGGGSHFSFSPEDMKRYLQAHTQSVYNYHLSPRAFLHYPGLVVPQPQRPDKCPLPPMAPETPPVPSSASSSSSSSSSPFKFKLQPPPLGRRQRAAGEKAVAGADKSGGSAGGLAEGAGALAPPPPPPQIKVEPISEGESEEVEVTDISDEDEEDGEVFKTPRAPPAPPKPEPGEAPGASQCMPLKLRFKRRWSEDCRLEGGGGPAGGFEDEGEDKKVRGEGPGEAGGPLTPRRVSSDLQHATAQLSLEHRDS
In short: (§1)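 Binding signal is each hexamer's read frequency for a factor divided by its frequency in the tag-only sample. The factors were GST-fused human transcription factors from yeast, captured on glutathione beads, DNA-barcoded and pooled with that sample. Pools were incubated with 200 nmole of a random double-stranded 16-mer DNA library in Tris/NaCl/DTT/glycerol buffer at room temperature for 30 min, then washed, crosslinked with 0.1% formaldehyde, proximity-ligated with BsaI/T4 ligase (1 h, 37 °C), PCR-amplified and sequenced on an Illumina NextSeq500.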

ETV3L = target: T2, ETV3L (Homo sapiens, UniProt Q6ZN32 1-361)
T2 sequence: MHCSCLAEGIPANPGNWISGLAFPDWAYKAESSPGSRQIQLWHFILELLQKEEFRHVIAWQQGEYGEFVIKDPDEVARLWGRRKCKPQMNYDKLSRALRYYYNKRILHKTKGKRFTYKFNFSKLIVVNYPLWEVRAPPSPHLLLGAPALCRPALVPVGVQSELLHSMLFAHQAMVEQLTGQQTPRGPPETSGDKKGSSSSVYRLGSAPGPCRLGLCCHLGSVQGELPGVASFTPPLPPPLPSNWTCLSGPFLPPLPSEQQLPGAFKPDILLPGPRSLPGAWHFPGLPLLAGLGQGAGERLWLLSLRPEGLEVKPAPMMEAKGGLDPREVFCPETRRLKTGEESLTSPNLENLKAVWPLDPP
In short: as §1

ETS2 = target: T3, ETS2 (Homo sapiens, UniProt P15036 1-469)
T3 sequence: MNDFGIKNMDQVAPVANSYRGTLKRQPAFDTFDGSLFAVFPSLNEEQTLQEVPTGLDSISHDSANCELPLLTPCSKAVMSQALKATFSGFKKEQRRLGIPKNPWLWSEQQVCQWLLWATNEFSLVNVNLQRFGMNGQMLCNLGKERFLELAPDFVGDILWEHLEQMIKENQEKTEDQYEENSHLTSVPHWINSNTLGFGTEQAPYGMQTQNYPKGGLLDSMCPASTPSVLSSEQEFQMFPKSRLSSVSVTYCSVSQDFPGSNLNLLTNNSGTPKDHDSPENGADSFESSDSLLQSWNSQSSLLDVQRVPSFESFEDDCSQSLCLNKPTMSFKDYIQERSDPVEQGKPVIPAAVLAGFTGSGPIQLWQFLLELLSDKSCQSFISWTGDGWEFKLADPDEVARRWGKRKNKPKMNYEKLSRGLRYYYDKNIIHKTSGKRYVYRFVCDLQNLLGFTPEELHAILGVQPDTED
In short: as §1

SPDEF = target: T4, SPDEF (Homo sapiens, UniProt O95238 1-335)
T4 sequence: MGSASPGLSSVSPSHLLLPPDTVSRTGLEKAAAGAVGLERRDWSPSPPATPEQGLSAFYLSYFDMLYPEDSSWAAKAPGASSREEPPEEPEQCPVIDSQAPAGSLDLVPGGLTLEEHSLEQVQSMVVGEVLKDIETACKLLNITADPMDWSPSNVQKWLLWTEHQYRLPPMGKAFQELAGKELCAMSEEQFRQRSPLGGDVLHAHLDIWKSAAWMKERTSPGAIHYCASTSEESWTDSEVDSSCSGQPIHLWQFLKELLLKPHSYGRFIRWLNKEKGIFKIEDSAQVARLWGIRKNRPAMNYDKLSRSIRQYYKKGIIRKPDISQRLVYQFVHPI
In short: as §1

ETV7 = target: T5, ETV7 (Homo sapiens, UniProt Q9Y603 1-341)
T5 sequence: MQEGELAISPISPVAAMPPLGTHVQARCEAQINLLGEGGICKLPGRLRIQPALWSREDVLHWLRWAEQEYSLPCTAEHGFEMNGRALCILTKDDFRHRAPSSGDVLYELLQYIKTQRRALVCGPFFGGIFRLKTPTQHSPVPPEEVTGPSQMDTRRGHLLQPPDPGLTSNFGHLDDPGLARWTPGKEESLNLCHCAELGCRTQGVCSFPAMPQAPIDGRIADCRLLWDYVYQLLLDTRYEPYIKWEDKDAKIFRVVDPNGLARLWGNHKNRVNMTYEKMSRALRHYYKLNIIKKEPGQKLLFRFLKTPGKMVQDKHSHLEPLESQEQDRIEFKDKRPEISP
In short: as §1

ELF5 = target: T6, ELF5 (Homo sapiens, UniProt Q9UKW6-2 1-255)
T6 sequence: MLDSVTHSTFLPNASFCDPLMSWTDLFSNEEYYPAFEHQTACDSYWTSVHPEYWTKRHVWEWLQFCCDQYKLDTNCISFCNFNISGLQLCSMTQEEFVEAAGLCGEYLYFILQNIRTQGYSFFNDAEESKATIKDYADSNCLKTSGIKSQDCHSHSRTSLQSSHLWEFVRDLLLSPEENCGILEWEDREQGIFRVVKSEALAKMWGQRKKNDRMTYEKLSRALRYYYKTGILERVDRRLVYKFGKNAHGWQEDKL
In short: as §1

ETV3 = target: T7, ETV3 (Homo sapiens, UniProt P41162-2 1-143)
T7 sequence: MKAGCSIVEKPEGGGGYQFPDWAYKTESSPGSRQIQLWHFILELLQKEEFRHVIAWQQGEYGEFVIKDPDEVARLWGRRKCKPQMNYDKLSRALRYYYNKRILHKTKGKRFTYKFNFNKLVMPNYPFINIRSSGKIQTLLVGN
In short: as §1

ETV6 = ETV6 (Homo sapiens, UniProt P41212 1-452)
Sequence of ETV6 (P41212 whole entry): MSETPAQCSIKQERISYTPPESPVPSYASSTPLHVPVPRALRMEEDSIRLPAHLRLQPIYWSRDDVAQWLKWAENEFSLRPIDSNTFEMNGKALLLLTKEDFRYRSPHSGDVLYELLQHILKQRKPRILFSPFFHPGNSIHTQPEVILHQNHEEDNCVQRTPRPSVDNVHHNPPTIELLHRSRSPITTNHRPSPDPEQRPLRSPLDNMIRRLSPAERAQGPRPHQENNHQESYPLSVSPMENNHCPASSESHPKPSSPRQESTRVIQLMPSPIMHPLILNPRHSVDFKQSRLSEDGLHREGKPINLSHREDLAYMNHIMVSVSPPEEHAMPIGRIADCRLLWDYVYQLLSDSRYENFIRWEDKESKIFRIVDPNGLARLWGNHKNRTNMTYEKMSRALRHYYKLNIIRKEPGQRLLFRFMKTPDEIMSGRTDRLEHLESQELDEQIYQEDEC
In short: as §1

Sequence | binding signal (ERF) | binding signal (ETV3L) | binding signal (ETS2) | binding signal (SPDEF) | binding signal (ETV7) | binding signal (ELF5) | binding signal (ETV3) | binding signal (ETV6)
ATTTTG | 1.24 fold enrichment (6-mer frequency, TF over GST control) | 1.29 fold enrichment (6-mer frequency, TF over GST control) | 1.2 fold enrichment (6-mer frequency, TF over GST control) | 1.09 fold enrichment (6-mer frequency, TF over GST control) | 1.14 fold enrichment (6-mer frequency, TF over GST control) | 1.2 fold enrichment (6-mer frequency, TF over GST control) | 1.1 fold enrichment (6-mer frequency, TF over GST control) | 1.24 fold enrichment (6-mer frequency, TF over GST control)
TACACC | 1.21 fold enrichment (6-mer frequency, TF over GST control) | 1.17 fold enrichment (6-mer frequency, TF over GST control) | 1.1 fold enrichment (6-mer frequency, TF over GST control) | 1.24 fold enrichment (6-mer frequency, TF over GST control) | 1.13 fold enrichment (6-mer frequency, TF over GST control) | 1.18 fold enrichment (6-mer frequency, TF over GST control) | 1.18 fold enrichment (6-mer frequency, TF over GST control) | 1.15 fold enrichment (6-mer frequency, TF over GST control)
ACTCTG | 1.43 fold enrichment (6-mer frequency, TF over GST control) | 1.28 fold enrichment (6-mer frequency, TF over GST control) | 1.29 fold enrichment (6-mer frequency, TF over GST control) | 1.16 fold enrichment (6-mer frequency, TF over GST control) | 1.21 fold enrichment (6-mer frequency, TF over GST control) | 1.2 fold enrichment (6-mer frequency, TF over GST control) | 1.27 fold enrichment (6-mer frequency, TF over GST control) | 1.23 fold enrichment (6-mer frequency, TF over GST control)
ATTTAG | 1.22 fold enrichment (6-mer frequency, TF over GST control) | 1.15 fold enrichment (6-mer frequency, TF over GST control) | 1.07 fold enrichment (6-mer frequency, TF over GST control) | 1.13 fold enrichment (6-mer frequency, TF over GST control) | 1.07 fold enrichment (6-mer frequency, TF over GST control) | 1.04 fold enrichment (6-mer frequency, TF over GST control) | 1.12 fold enrichment (6-mer frequency, TF over GST control) | 1.21 fold enrichment (6-mer frequency, TF over GST control)
TTCTCG | 1.27 fold enrichment (6-mer frequency, TF over GST control) | 1.46 fold enrichment (6-mer frequency, TF over GST control) | 1.45 fold enrichment (6-mer frequency, TF over GST control) | 1.34 fold enrichment (6-mer frequency, TF over GST control) | 1.48 fold enrichment (6-mer frequency, TF over GST control) | 1.47 fold enrichment (6-mer frequency, TF over GST control) | 1.27 fold enrichment (6-mer frequency, TF over GST control) | 1.36 fold enrichment (6-mer frequency, TF over GST control)
TAAAAC | 1.22 fold enrichment (6-mer frequency, TF over GST control) | 1.2 fold enrichment (6-mer frequency, TF over GST control) | 1.15 fold enrichment (6-mer frequency, TF over GST control) | 1.18 fold enrichment (6-mer frequency, TF over GST control) | 1.27 fold enrichment (6-mer frequency, TF over GST control) | 1.12 fold enrichment (6-mer frequency, TF over GST control) | 1.24 fold enrichment (6-mer frequency, TF over GST control) | 1.16 fold enrichment (6-mer frequency, TF over GST control)
TTAGTT | 1.37 fold enrichment (6-mer frequency, TF over GST control) | 1.35 fold enrichment (6-mer frequency, TF over GST control) | 1.23 fold enrichment (6-mer frequency, TF over GST control) | 1.38 fold enrichment (6-mer frequency, TF over GST control) | 1.25 fold enrichment (6-mer frequency, TF over GST control) | 1.24 fold enrichment (6-mer frequency, TF over GST control) | 1.45 fold enrichment (6-mer frequency, TF over GST control) | 1.38 fold enrichment (6-mer frequency, TF over GST control)
ATCACC | 1.13 fold enrichment (6-mer frequency, TF over GST control) | 1.17 fold enrichment (6-mer frequency, TF over GST control) | 1.05 fold enrichment (6-mer frequency, TF over GST control) | 1.12 fold enrichment (6-mer frequency, TF over GST control) | 1 fold enrichment (6-mer frequency, TF over GST control) | 1.01 fold enrichment (6-mer frequency, TF over GST control) | 1.12 fold enrichment (6-mer frequency, TF over GST control) | 1.06 fold enrichment (6-mer frequency, TF over GST control)
GTCTCG | 1.29 fold enrichment (6-mer frequency, TF over GST control) | 1.29 fold enrichment (6-mer frequency, TF over GST control) | 1.37 fold enrichment (6-mer frequency, TF over GST control) | 1.09 fold enrichment (6-mer frequency, TF over GST control) | 1.28 fold enrichment (6-mer frequency, TF over GST control) | 1.26 fold enrichment (6-mer frequency, TF over GST control) | 1.33 fold enrichment (6-mer frequency, TF over GST control) | 1.32 fold enrichment (6-mer frequency, TF over GST control)
TAATGC | 1.07 fold enrichment (6-mer frequency, TF over GST control) | 1.16 fold enrichment (6-mer frequency, TF over GST control) | 1.2 fold enrichment (6-mer frequency, TF over GST control) | 1.17 fold enrichment (6-mer frequency, TF over GST control) | 1.13 fold enrichment (6-mer frequency, TF over GST control) | 1.17 fold enrichment (6-mer frequency, TF over GST control) | 1.16 fold enrichment (6-mer frequency, TF over GST control) | 1.13 fold enrichment (6-mer frequency, TF over GST control)
TAGTAT | 1.29 fold enrichment (6-mer frequency, TF over GST control) | 1.23 fold enrichment (6-mer frequency, TF over GST control) | 1.27 fold enrichment (6-mer frequency, TF over GST control) | 1.15 fold enrichment (6-mer frequency, TF over GST control) | 1.44 fold enrichment (6-mer frequency, TF over GST control) | 1.25 fold enrichment (6-mer frequency, TF over GST control) | 1.26 fold enrichment (6-mer frequency, TF over GST control) | 1.29 fold enrichment (6-mer frequency, TF over GST control)
TTATTT | 1.26 fold enrichment (6-mer frequency, TF over GST control) | 1.38 fold enrichment (6-mer frequency, TF over GST control) | 1.41 fold enrichment (6-mer frequency, TF over GST control) | 1.19 fold enrichment (6-mer frequency, TF over GST control) | 1.46 fold enrichment (6-mer frequency, TF over GST control) | 1.43 fold enrichment (6-mer frequency, TF over GST control) | 1.41 fold enrichment (6-mer frequency, TF over GST control) | 1.4 fold enrichment (6-mer frequency, TF over GST control)
ATAATA | 1.32 fold enrichment (6-mer frequency, TF over GST control) | 1.14 fold enrichment (6-mer frequency, TF over GST control) | 1.2 fold enrichment (6-mer frequency, TF over GST control) | 1.15 fold enrichment (6-mer frequency, TF over GST control) | 1.14 fold enrichment (6-mer frequency, TF over GST control) | 1.17 fold enrichment (6-mer frequency, TF over GST control) | 1.2 fold enrichment (6-mer frequency, TF over GST control) | 1.2 fold enrichment (6-mer frequency, TF over GST control)
GTGCTT | 1.26 fold enrichment (6-mer frequency, TF over GST control) | 1.14 fold enrichment (6-mer frequency, TF over GST control) | 1.25 fold enrichment (6-mer frequency, TF over GST control) | 1.37 fold enrichment (6-mer frequency, TF over GST control) | 1.3 fold enrichment (6-mer frequency, TF over GST control) | 1.41 fold enrichment (6-mer frequency, TF over GST control) | 1.3 fold enrichment (6-mer frequency, TF over GST control) | 1.37 fold enrichment (6-mer frequency, TF over GST control)
ATGTTT | 1.46 fold enrichment (6-mer frequency, TF over GST control) | 1.48 fold enrichment (6-mer frequency, TF over GST control) | 1.29 fold enrichment (6-mer frequency, TF over GST control) | 1.37 fold enrichment (6-mer frequency, TF over GST control) | 1.46 fold enrichment (6-mer frequency, TF over GST control) | 1.47 fold enrichment (6-mer frequency, TF over GST control) | 1.47 fold enrichment (6-mer frequency, TF over GST control) | 1.47 fold enrichment (6-mer frequency, TF over GST control)
